# Measured values taken from ChEMBL document CHEMBL3988442, “University of Dundee, Small-Polar-MMV Screening Library” (2021).
# For some assays here: Potency and affinity values are given separately.
# Assays:
# Design in all cases: scale not given: direction of the effect not stated beside the values
# [1] = molecular target: Protein translocase subunit SecA (Escherichia coli (strain K12)) (UniProt P10408); assay: Assay to Identify E. coli SecA ATPase Inhibitors; format: functional; conditions: 30 µM
# Protein translocase subunit SecA (Escherichia coli (strain K12)), sequence (P10408 whole entry): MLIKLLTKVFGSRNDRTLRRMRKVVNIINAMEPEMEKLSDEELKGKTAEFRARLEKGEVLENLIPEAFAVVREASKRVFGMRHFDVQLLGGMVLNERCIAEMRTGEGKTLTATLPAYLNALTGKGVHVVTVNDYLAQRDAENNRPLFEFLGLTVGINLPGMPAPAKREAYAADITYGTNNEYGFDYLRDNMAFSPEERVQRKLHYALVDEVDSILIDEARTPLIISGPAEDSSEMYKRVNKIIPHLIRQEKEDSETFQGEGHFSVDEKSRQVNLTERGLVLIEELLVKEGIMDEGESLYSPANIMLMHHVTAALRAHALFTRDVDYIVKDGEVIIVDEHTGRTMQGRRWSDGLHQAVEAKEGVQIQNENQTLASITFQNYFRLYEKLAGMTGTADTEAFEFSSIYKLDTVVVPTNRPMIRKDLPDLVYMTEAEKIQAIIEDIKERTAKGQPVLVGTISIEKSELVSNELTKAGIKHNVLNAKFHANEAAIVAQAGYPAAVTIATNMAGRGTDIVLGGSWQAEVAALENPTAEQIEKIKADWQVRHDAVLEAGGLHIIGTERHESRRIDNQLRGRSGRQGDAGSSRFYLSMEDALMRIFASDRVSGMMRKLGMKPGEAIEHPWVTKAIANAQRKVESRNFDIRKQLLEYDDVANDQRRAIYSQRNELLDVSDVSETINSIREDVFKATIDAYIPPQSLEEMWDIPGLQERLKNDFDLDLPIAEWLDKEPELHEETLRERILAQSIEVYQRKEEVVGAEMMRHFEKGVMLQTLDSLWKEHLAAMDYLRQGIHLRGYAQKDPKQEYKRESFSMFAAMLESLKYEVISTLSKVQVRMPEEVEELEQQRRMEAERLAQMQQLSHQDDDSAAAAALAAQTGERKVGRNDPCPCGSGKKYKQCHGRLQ
# [2] = molecular target: T1, Ubiquitin-activating enzyme e1, putative (Leishmania donovani (strain BPK282A1)) (UniProt E9BSI1); assay: Leishmania donovani Ubiquitin Activating Enzyme (LdE1); format: functional; conditions: 30 µM
# T1 sequence (whole entry): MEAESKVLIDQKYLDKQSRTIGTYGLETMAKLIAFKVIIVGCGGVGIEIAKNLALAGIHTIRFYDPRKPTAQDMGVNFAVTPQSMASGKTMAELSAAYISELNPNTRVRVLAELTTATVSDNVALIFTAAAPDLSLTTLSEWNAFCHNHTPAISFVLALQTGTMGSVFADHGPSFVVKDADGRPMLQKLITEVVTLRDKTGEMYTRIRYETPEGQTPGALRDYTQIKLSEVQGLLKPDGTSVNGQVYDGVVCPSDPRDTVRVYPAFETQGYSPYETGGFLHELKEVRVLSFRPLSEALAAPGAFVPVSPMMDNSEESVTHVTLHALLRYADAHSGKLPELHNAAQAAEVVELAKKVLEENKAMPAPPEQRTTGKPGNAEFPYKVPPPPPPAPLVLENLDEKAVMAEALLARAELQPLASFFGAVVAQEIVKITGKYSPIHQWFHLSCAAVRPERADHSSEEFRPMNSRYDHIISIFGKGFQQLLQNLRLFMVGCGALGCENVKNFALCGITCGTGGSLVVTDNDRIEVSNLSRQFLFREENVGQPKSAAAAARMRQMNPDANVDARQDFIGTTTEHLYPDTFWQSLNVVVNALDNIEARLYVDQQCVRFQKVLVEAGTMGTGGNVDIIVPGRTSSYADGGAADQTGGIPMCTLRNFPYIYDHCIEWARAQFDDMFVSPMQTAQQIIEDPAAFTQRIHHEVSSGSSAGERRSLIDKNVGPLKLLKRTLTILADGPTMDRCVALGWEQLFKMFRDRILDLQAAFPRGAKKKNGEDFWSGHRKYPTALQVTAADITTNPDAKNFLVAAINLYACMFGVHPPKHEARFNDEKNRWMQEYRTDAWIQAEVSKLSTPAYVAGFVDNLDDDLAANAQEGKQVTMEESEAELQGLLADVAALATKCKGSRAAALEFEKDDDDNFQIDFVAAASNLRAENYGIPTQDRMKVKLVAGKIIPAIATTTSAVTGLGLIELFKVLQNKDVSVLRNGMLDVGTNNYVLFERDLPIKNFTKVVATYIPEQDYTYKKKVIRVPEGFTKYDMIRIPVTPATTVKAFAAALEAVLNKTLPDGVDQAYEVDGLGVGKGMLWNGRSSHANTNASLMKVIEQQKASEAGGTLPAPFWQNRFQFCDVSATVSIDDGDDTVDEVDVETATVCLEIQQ
# [3] = molecular target: AMP-activated protein kinase, AMPK (Homo sapiens) (UniProt P54646+O43741+P54619+Q9UGJ0+Q9Y478+Q13131+Q9UGI9); assay: AMP-dependent Kinase enzyme assay. An in vitro enzyme assay that detects ADP turnover that is directly proportional to AMPK activity. This uses naive AMPK that is activated during the assay with MK-8722; format: functional; conditions: 30 µM
# [4] = molecular target: Sialic acid-binding Ig-like lectin 9 (Homo sapiens) (UniProt Q9Y336); assay: Hs-Siglec9 ALPHAscreen SOP 20170721; conditions: 10 µM
# Sialic acid-binding Ig-like lectin 9 (Homo sapiens), sequence (Q9Y336 whole entry): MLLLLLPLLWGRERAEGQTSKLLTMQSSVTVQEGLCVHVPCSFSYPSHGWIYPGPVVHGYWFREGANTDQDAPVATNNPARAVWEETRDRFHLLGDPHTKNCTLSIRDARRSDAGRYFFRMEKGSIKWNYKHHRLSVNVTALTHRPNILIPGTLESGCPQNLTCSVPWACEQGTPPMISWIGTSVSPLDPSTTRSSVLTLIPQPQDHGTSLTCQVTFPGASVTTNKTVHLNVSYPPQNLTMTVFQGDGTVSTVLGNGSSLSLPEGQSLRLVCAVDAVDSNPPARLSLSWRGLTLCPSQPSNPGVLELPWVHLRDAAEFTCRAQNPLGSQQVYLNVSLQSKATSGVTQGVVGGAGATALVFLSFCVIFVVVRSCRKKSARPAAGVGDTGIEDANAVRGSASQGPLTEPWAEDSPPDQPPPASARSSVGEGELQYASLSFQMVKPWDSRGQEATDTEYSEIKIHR
# Trypanosoma cruzi = assay: Trypanosoma cruzi phosphomannomutase and mannose-1-phosphate guanylyltransferase assay; format: functional; conditions: 10 µM
# [5] = molecular target: T2, Arginase-2, mitochondrial (Homo sapiens) (UniProt P78540); assay: in vitro enzyme assay to detect the production of urea directly proportional to the activity of Arginase II; format: functional; conditions: 33.3 µM; further: in the data most compounds retested in dose-response had high values
# T2 sequence (whole entry): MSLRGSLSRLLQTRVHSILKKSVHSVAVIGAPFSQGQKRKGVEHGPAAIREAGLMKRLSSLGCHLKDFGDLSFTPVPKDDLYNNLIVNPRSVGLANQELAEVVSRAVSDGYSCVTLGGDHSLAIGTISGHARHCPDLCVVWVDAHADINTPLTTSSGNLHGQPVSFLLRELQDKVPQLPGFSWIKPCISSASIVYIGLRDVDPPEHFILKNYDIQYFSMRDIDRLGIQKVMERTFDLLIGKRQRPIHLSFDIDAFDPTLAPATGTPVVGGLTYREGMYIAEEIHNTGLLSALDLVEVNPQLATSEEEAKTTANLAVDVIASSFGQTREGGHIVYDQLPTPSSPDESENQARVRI
# [6] = molecular target: T3, Proteasome subunit beta (Trypanosoma cruzi) (UniProt O96673); assay: Trypanosoma cruzi proteasome chymotrypsin-like activity (TcProtChymo) assay.; further: in the data most compounds retested in dose-response had high values; format: functional; conditions: 9.37 µM
# T3 sequence (whole entry): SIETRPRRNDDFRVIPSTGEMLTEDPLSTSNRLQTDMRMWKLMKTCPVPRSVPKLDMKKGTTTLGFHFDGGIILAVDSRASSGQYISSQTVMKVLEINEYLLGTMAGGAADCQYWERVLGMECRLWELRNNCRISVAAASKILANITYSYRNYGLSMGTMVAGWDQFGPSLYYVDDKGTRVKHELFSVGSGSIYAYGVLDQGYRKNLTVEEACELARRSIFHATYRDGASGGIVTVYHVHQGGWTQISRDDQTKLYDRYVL
# Homo sapiens = organism: Homo sapiens; assay: To identify inhibition of the IFN signalling (Jak-Stat) pathway via expression of an eGFP reporter gene under the control of an IFN-stimulated response element (ISRE) containing MxA promoter.; format: functional; conditions: 30 µM
# [7] = molecular target: T4, Tyrosyl-tRNA synthetase, putative (Trypanosoma cruzi (strain CL Brener)) (UniProt Q4DSP6); assay: Trypanosoma cruzi tyrosyl tRNA synthetase (TcYRS) _High Tyrosine SOP; format: functional; conditions: 30 µM; further: in the data most compounds retested in dose-response had high values
# T4 sequence (whole entry): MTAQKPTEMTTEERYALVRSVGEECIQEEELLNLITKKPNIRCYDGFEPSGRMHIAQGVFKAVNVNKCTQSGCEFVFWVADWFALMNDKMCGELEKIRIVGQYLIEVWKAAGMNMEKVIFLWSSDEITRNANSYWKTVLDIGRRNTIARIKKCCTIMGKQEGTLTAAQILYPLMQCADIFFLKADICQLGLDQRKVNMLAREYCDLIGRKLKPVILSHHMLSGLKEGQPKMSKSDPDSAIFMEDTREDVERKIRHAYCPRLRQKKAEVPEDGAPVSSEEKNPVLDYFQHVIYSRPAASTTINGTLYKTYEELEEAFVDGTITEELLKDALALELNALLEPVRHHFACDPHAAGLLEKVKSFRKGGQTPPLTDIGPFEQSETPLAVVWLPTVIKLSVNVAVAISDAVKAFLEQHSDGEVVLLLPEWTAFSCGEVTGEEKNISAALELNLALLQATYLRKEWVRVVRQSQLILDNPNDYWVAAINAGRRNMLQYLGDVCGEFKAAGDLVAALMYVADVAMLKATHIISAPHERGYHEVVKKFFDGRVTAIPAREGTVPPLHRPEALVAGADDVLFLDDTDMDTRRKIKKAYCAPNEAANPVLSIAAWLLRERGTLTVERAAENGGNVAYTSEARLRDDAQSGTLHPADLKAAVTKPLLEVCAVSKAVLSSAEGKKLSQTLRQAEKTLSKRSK
# [8] = molecular target: T4, Tyrosyl-tRNA synthetase, putative (Trypanosoma cruzi (strain CL Brener)); assay: Trypanosoma cruzi tyrosyl tRNA synthetase (TcYRS) SOP; format: functional; conditions: 30 µM
# [9] = molecular target: Chromo domain-containing protein 1 (Saccharomyces cerevisiae (strain ATCC 204508 / S288c) (Baker's yeast)) (UniProt P32657); assay: ScCHD-1 Enzyme Inhibition Assay; format: functional; conditions: 30 µM; further: in the data most compounds retested in dose-response had high values
# Chromo domain-containing protein 1 (Saccharomyces cerevisiae (strain ATCC 204508 / S288c) (Baker's yeast)), sequence (P32657 whole entry, the tested form may be a part): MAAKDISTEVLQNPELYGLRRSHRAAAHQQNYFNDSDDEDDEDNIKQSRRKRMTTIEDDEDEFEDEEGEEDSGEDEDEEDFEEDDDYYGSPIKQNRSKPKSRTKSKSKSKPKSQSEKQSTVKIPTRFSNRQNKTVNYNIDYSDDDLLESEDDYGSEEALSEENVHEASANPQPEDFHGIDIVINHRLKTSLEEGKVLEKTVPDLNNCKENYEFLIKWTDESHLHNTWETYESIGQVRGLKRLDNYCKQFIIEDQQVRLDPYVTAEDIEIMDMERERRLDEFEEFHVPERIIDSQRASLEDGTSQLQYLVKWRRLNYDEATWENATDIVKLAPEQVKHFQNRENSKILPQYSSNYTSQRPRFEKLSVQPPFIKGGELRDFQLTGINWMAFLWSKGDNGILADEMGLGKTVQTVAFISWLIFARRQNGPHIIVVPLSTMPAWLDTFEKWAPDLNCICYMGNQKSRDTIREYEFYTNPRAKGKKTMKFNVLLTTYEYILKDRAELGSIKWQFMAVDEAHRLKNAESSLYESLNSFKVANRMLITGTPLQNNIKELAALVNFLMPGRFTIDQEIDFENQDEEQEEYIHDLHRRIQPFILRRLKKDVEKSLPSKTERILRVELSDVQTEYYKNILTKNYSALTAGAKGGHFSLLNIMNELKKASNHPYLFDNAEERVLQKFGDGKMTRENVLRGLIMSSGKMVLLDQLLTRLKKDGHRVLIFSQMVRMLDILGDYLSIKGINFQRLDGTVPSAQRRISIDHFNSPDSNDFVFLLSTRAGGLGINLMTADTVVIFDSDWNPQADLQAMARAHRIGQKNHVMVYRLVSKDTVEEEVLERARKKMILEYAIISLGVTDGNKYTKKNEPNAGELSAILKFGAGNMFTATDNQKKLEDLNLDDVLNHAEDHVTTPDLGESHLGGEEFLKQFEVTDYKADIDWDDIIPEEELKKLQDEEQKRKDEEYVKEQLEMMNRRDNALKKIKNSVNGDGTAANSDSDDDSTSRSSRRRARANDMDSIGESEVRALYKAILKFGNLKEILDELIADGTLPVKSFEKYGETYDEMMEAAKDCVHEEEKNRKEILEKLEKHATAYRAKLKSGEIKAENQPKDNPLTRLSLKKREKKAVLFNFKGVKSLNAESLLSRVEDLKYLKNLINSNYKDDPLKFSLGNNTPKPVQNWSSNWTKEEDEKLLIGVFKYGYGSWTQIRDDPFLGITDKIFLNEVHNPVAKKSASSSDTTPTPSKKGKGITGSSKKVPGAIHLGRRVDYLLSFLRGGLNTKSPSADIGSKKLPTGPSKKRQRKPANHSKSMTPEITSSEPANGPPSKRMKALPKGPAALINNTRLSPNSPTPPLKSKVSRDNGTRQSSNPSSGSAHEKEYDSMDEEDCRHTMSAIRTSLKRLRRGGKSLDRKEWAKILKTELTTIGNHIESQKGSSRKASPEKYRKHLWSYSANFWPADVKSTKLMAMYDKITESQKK
SMILES,Percent Effect [1] [%],Percent Effect [2] [%],Percent Effect [3] [%],Percent Effect [4] [%],Percent Effect (Trypanosoma cruzi) [%],Percent Effect [5] [%],Percent Effect [6] [%],Percent Effect (Homo sapiens) [%],Percent Effect [7] [%],Percent Effect [8] [%],Percent Effect [9] [%]
Cc1nc(C2CCCN2CCCNS(C)(=O)=O)no1 (stereo unspecified),-3.7,15.8,-4.74,1.41,7.14,4.98,20.4,-7.41,4.41,19.5,-5.18
O=C(CCC1CC1)N1C[C@@H](CN2CCCC2)[C@@H](CO)C1,-2.75,0,2.73,1.73,-2.46,-8.28,3.49,4.43,2.15,6.17,-2.02
CCOc1ccc(C(=O)NS(=O)(=O)c2cncc(Br)c2)cc1OC,-4.35,13.5,-8.62,34.9,10.6,3.81,0.517,2.53,3.7,9.76,-13.3
CC(O)CN1CCN(Cc2nnc(C3CC3)o2)CC1 (stereo unspecified),-2.68,22.8,-5.24,-11.8,6.7,4.56,15,-18.4,6.4,21.5,-4.52
CCN(CC)C(=O)c1nnn(-c2ccc(C)cc2)c1C1CC1,-2.41,13.5,-1.1,9.18,6.04,1.29,-1.62,6.05,0,18.3,-3.92
Cc1noc2ncc(C(=O)N3CCCC3c3cnn(C)c3)cc12 (stereo unspecified),-1.99,2.53,-1.98,-2,-2.17,-3.42,3.52,12,-3.45,-1.27,-2.49
O=C(c1ccsc1)N1CCOC2(CCN(Cc3cccnc3)CC2)C1,-1.61,-2.67,3.67,7.65,0.579,-3.4,8.38,-17,3.12,5,-6.25
O=C(Nc1nc2c(s1)CCC2)c1cccnc1N1CCOCC1,-0.311,-2.63,9.51,-0.88,-4.19,11.8,4.7,2.75,0,-2.6,1.45
CC(c1ccc(Cl)cc1)N1CCN(CCNS(C)(=O)=O)CC1 (stereo unspecified),-4,-2.7,-2.79,66.6,3.28,0.952,10.7,4.77,4.76,19.5,-8.23
CCCC1(CO)CCCN(c2ncccc2F)C1 (stereo unspecified),-0.789,5.41,-4.77,3.77,-1.16,-2.38,14.8,10.4,5.82,12.2,-3.22
CCc1noc(C)c1C(=O)N1CCCC1c1c(C)nn(C)c1OC (stereo unspecified),-2.91,-2.53,2.09,2.98,2.36,-3.42,-3.03,-17.3,1.48,1.27,0.826
O=C(Cn1nc2c(cc1=O)CSCC2)NC(Cc1ccccc1)C(=O)O (stereo unspecified),-6.43,20,-8.36,1.5,7.47,89.3,15,7.8,-2.12,15.4,-19
Cn1ccnc1COc1ccc(CO)cc1,-1.04,5.2,-1.87,-8.74,-5.06,8.19,6.59,36.8,3.88,14.6,-8.46
Cc1nc(C)n(CC2CCCN(CCc3ccncc3)C2)n1 (stereo unspecified),-3.33,16.4,0.226,18.2,2.35,1.36,15.6,-0.0927,7.53,17.5,-9.61
COc1cccc2cc(CNCc3ccnc(N4CCOCC4)c3)oc12,-5.63,0,-16.9,3.48,-6.7,-6.41,10.6,26.6,1.48,-11.1,3.15
CNC(=O)N1CC[C@H]2N(C)CC[C@@]2(C(=O)Nc2ccccc2)CC1,-3.9,5.41,-2.05,1.61,5.08,4.17,2.45,11.5,1.98,6.1,-1.69
